Test results taken from PubChem BioAssay (NCATS).
Inconclusive results are not listed. A number with no mark means an inactive call. Activity calls are given as the source filed them.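 The calls were made as follows: active = compounds whose dose-response curve shows a full or clear partial loss of cell viability, called from curve shape rather than a numeric limit; inconclusive = weak partial curves or an effect only at the top dose; inactive = no dose-dependent loss of viability.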

assay: Cell Viability - Hek293 (AID 427); conditions: qHTS;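 also: cells exposed to compound for 40 hours at 37 °C before reading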
From the text: NIH Chemical Genomics Center [NCGC]
NIH Molecular Libraries Screening Centers Network [MLSCN]
National Institutes of Environmental Health Sciences [NIEHS]
National Toxicology Program [NTP]
We have developed a 1536-well cell-based assay for quantitative high throughput screening (qHTS) against a number of cell lines to determine in vitro cytotoxicity of small molecules. This particular assay uses the Hek 293 cell line which is derived from human embryonic kidney cells (transformed with adenovirus).
NCGC Assay Protocol Summary:
The CellTiter-Glo luminescent cell viability assay (Promega) is a homogeneous method to measure the number of viable cells in culture. The end point readout of this assay is based on quantitation of intracellular ATP, an indicator of metabolic activity, using the luciferase reaction. Luciferase catalyzes the oxidation of beetle Luciferin to oxyluciferin and light in the presence of ATP. The luminescent signal is proportional to amount of ATP present.
Using the CellTiter-Glo luminescent cell viability assay, the amount of cellular ATP was measured in the Hek293 cell line with complete culture medium following compound treatment for 40 hours. The assay was performed in opaque white Kalypsys 1536-well plates. In the screen, tamoxifen and doxorubicin were used as positive controls. Library compounds were measured for their ability to cause acute toxicity in the cell line, as reflected by a decrease in intracellular ATP levels, in a concentration-dependent manner. Data were normalized to the controls for basal activity (DMSO only) and 100% inhibition (100 uM tamoxifen). AC50 values were determined from concentration-response data modeled with the standard Hill equation.
qHTS protocol fo CellTiter Glo Hek 293 cellular assay
[Step] [Parameter] [Value] [Description]
2. Time; 5 hr; 37 °C incubation
4. Controls; 23 nL; Tamoxifen 0.34 uM to 100 uM & Doxorubicin 0.02 nM to 100 uM
5. Time; 40 hr; 37 °C incubation
6. Reagent; 5 uL; CellTiter Glo reagent
7. Time; 20 min; Room Temperature
8. Detection; Luminescence; Viewlux plate reader
Keywords: cell viability, cytotoxicity, Hek293 cell line, luminescence, NTPHTS, NTPHTS_NCGC, NIEHS, EPA, DSSTox, MLSMR, MLSCN, NIH Roadmap, qHTS, NCGC
Potency is read from the fitted curve at half-maximal effect.

SMILES | Potency
CC(C)C(C)(C)C(C)(C)C(C)(C)S | > 92 µM
Nc1cccc2c(N)cccc12 | > 92 µM
CCCCCCCCCCCCCCCC[n+]1ccccc1 | 54.4 µM (active)
CC(C)(c1ccc(O)cc1)c1ccc(O)cc1 | > 92 µM
OCc1c[nH]c2ccccc12 | > 92 µM
O=C(Oc1ccccc1)c1ccccc1O | > 92 µM
CCCCC(CC)COC(=O)c1ccccc1C(=O)O (centres undefined) | > 92 µM
CCCC(=O)c1cc(O)c(O)cc1O | > 92 µM
Nc1ccc(O)cc1 | 47.3 µM (active)
COc1cc(C=O)ccc1O | > 92 µM
Cc1ccc(O)cc1 | > 92 µM
O=C(NO)c1ccccc1 | > 92 µM
Brc1ccccc1-c1ccccc1 | > 92 µM
c1ccc2occc2c1 | > 92 µM
O=C(c1ccccc1)c1ccccc1 | > 92 µM
Cc1cc(C(C)(C)C)c(O)c(C(C)(C)C)c1 | > 92 µM
C1=CC2C3C=CC(C3)C2C1 (centres undefined) | > 92 µM
CC(=O)OC/C=C(C)/C=C/C=C(C)/C=C/C1=C(C)CCCC1(C)C | > 92 µM
Oc1ccccc1 | > 92 µM
